The term inhibition denotes the change of the read-out against control, counted positive when it falls.

SMILES strings stand for the structures. The campaign covered roughly 320,000 compounds. About 1,700 (0.53%) were called active. Shown is part of a subset that was picked to be rich in actives. Values without a mark were called inactive.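 Rule for the calls: active = inhibition above the campaign mean of all compounds plus 3 SD (cut at about 26% in these data); inactive = the rest.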

Experimental findings from PubChem BioAssay AID2130 (The Scripps Research Institute Molecular Screening Center, 2009) are described below.

Protein phosphatase methylesterase 1 (Homo sapiens), sequence (Q9Y570 whole entry, looked up): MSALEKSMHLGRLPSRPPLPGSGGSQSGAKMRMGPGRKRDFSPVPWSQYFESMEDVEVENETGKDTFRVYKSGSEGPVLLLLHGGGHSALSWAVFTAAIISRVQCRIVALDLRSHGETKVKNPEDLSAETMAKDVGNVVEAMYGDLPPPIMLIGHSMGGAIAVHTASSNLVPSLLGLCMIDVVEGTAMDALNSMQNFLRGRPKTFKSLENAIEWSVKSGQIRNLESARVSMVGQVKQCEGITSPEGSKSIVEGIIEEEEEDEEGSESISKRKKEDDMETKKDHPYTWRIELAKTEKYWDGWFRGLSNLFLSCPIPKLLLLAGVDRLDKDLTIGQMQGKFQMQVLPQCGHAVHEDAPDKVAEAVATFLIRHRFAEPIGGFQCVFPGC

This experiment concerns the target Protein phosphatase methylesterase 1 (Homo sapiens) (UniProt Q9Y570). Nature of the experiment: human PME-1 methylesterase blockers – biochemical, fluorescence polarization, FP-Rh probe, HTS, primary screen (AID 2130).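 Note: competitive labeling of PME-1 active site by serine hydrolase directed probe; 0% = PME-1 with DMSO and 100% = wells lacking PME-1 enzyme; inhibitors block probe labeling so polarization falls and inhibition rises.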 The settings on record: recombinant PME-1, FP-Rh probe fluorescence polarization; at 5.9 µM; active compounds read high. Background: Fluorescence polarisation rises when a labelled molecule tumbles more slowly, as on binding a larger partner.
Take `CCO[C@H]1OC(C(=O)N2CCN(Cc3ccccc3)CC2)=C[C@@H](c2cn(C(C)=O)c3ccccc23)[C@@H]1CCCO`: the inhibition is 10.4%.
As to `Cc1ccccc1CC1(CO)CCCN(Cc2ccc3c(c2)OCCO3)C1` (stereo not given), the inhibition is 3.22%.
Consider `CCOC(=O)C1(Cc2ccccc2C(F)(F)F)CCN(C(=O)c2cc(C)n(C)n2)CC1`, for which the inhibition is -3.56%.
The figure for `CC(=O)c1c(C)n(-c2ccc(C)cc2)c2ccc(O)cc12` is -0.87%; for `Cc1cc(=O)oc2cc(NC(=O)C3CC(=O)N(Cc4ccccc4)C3)ccc12` (stereo not given) it is 7.03%; for `Cc1cc(OC(=O)c2ccc(OC(C)C)cc2)c([N+](=O)[O-])c(=O)[nH]1` it is -4.45%.
The figure for `CC1CCC(NC(=O)CN(C)S(=O)(=O)c2ccc3c(c2)c(=O)n(C)c(=O)n3C)CC1` (stereo not given) is 0.21%.
The figure for `O=C(Nc1ccnn1C1CCN(Cc2cccc(OCCO)c2)CC1)C1CCCC1` is 4.32%; for `Oc1ccc(C2Nc3cccc4cccc(c34)N2)cc1` it is 53.6% (active).
Take `CN=C1C=C/C(=N/N=c2\ccn(O)cc2C)C=C1C`: the inhibition is -11%.
As for `COC(=O)C1=C(C)NC(=S)NC1c1ccc(OCC(=O)N2CC(C)OC(C)C2)c(OC)c1` (stereo not given), the figure is 4.05%; as for `O=C(Nc1ccc(C(F)(F)F)cc1)c1cccc(-n2cnnn2)c1`, -9.13%; as for `COCCNC(=O)c1ccccc1NS(=O)(=O)c1ccc(C)c([N+](=O)[O-])c1`, -1.62%.
Turning to `CCCCCCC(=O)Nc1nc(C)c(-c2csc(Nc3cccc(OC)c3)n2)s1`, the inhibition is 16.8%.
As for `Nc1nc(CC(=O)CSc2ccc(Cl)cc2)nc(Nc2ccc(F)cc2)n1`, the figure is 0.37%; as for `Cc1ccc(NS(=O)(=O)c2ccc(N/N=C/c3ccccc3OCC(=O)O)c([N+](=O)[O-])c2)c(C)c1`, 78.2% (active).
`COc1ccc(CCNC(=O)/C(C#N)=C2\N=C(NC(=O)c3cccs3)c3ccccc32)cc1`: the inhibition is 28.2% (active).
In the case of `Oc1ccc(/C=N/Nc2nc(-c3ccccc3F)nc3ccccc23)c(O)c1`, the inhibition is 55% (active).
The figure for `Cc1ccc(-c2csc(-c3cc(C)on3)n2)cc1` is -0.04%.
As for `CSc1ncccc1C(=O)N1CCCC(CCC(=O)NCc2ccccc2F)C1` (stereo not given), the figure is -3.09%; as for `CCN=C1S/C(=C\c2cc(Br)ccc2OCC(=O)OCC)C(=O)N1CC`, 3.9%.
As for `COc1cccc(/C=N/Nc2cc(C)nc(-c3ccccc3O)n2)c1O`, the figure is 23.9%; as for `Cc1cccc(N(Cc2ccccc2)C(=O)c2cc(S(=O)(=O)N3CCOCC3)ccc2F)c1`, 8.02%; as for `CCCCN(CCCC)CCNC(=O)CN1C(=O)COc2ccc(S(=O)(=O)N3CCOCC3)cc21`, -2.01%.
Regarding `O=c1[nH]cnc(O)c1C(c1ccc(F)cc1)c1c(O)nc[nH]c1=O`, the inhibition is -2.73%.
With `CCOc1[nH]n(-c2ccc(Cl)cc2)c(=O)c1C=Nc1ccc(O)cc1`, the inhibition was 14.7%.
Consider `CN(Cc1ccccc1)C(=O)c1ccc(NC2=NC3CS(=O)(=O)CC3S2)cc1` (stereo not given), for which the inhibition is 0.07%.
As for `O=c1[nH]c2cccnc2n1-c1ccc([N+](=O)[O-])cc1`, the figure is 5.31%; as for `Nc1c(N(Cc2ccco2)C(=O)c2cccc(F)c2)c(=O)[nH]c(=O)n1Cc1ccccc1`, 3.17%.
The figure for `CN(C)C(=O)c1ccc2c(c1)C1C3CCC(C3)C1C(c1ccccc1)N2` (stereo not given) is 8.08%.
As for `O=C(NCCc1ccccn1)c1nc(Cn2cc([N+](=O)[O-])cn2)no1`, the figure is -4.02%; as for `CN(CCc1ccccn1)S(=O)(=O)c1ccc2c3c(cccc13)C(=O)N2`, 7.3%; as for `CCOC(=O)c1c(C)oc2ccc(OCC(=O)N(CC)CC)cc12`, -5.01%.
Take `CCOc1cc(C(=O)Nc2c(C)ccc3nsnc23)cc(OCC)c1OCC`: the inhibition is -3.07%.
Turning to `Cc1ccc(Nc2nc(-c3ccc(O)cc3O)cs2)nc1`, the inhibition is 29% (active).
With `CCCOc1ccc(CNC(=O)C2CCN(c3nn4c(=O)cc(C)nc4s3)CC2)cc1`, the inhibition is -0.67%.
The figure for `Oc1c(Cl)cc(Cl)c(Cl)c1Cc1c(O)c(Cl)cc(Cl)c1Cl` is 27% (active); for `Nc1nonc1-n1nnc(C(=O)N/N=C/C2CCCCC2)c1-c1ccccc1` it is 2.24%; for `Cc1ccc(Cn2nnc3c(=O)[nH]c(C4CCN(S(=O)(=O)/C=C/c5ccccc5)CC4)nc32)cc1` it is 31.4% (active).
The figure for `Cc1cc(NC(=O)COc2ccccc2C#N)no1` is -1.79%; for `COc1ccc(C2Nc3ccccc3C(=O)N2Cc2ccccc2)cc1Cn1nnc2ccccc21` (stereo not given) it is 8.54%; for `O=C(CCC1CCCN(Cc2ccc(O)c(Cl)c2)C1)NCc1ccccc1F` (stereo not given) it is -1.64%.
The figure for `Cc1cc(C)c2nc3nc(C)cc(C)c3c(N)c2c1` is -3.32%; for `N=c1n(CCc2ccccc2)c2ccccc2n1Cc1ccccc1F` it is -11%; for `Cc1cccc(Nc2nc(-c3ccccc3)cs2)n1` it is 9.05%.
`COc1ccc(/C=N/Nc2nc3ccccc3o2)cc1OC`: the inhibition is 23.1%.
The figure for `COc1ccc(C(=O)CC(=O)C(=O)Nc2cc([N+](=O)[O-])ccc2OC)cc1` is -2.97%.
In the case of `CCc1ccc(NC(=O)CN2C(=O)COc3ccc(S(=O)(=O)N4CCCC4)cc32)cc1`, the inhibition is -0.43%.
As for `O=S(=O)(NC1CCCC1)c1ccc(-n2cnnn2)cc1`, the figure is -6.91%; as for `O=C(NC(=S)Nc1ncccn1)c1ccccc1Br`, -6.82%.
Consider `CCc1ccccc1OCC(=O)Nc1ccc(C)c(S(=O)(=O)N2CCCCCC2)c1`, for which the inhibition is -30.7%.
For `COc1ccc(CN(Cc2ccc(OC)cc2)C(=O)c2cccs2)cc1`, the inhibition is 4.18%.
With `COc1ccc(CN2CCCC(C(=O)c3ccc(Cl)cc3)C2)cc1Cn1cncn1` (stereo not given), the inhibition was 4.9%.
As for `CC(C)c1c(C(=O)N/N=C/c2ccccc2C(=O)O)nnn1-c1nonc1N`, the figure is 3.05%; as for `COc1ccc(NS(=O)(=O)c2cc(C(=O)Nc3ccccc3C(=O)O)ccc2C)cc1`, -3.94%.
With `O=C(CN1C(=O)NC2(CCCCC2)C1=O)NCCc1c[nH]c2ccccc12`, the inhibition is 1.73%.
With `COc1cc2ccccc2cc1C(=O)Nc1ccc(NC(=O)c2cccs2)cc1`, the inhibition was -34%.
As for `CCCc1cc(-c2nc(-c3ccc(C)cc3)cs2)ccn1`, the figure is -6.39%; as for `CCOc1ccc2nc(Nc3nc4ccc(NC(C)=O)cc4s3)sc2c1`, 50.7% (active); as for `CCc1nnc(NC(=O)CSc2nc(SC)ns2)s1`, -0.14%.
